Screening data as filed in PubChem.
LGR2 inh – inhibitors of bursicon-induced Drosophila LGR2 receptor cAMP signaling | HEK293 LGR2, CRE-luciferase, bursicon-stimulated, 4 h | inhibition, % at 9.99 µM | actives 0.35% (n = 380,000) | AID 720647;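 active means drop in luminescence signal, shown as inhibition above about 50% in the replicate tests, limit read from the data, passing the limit was not always enough; inconclusive means probably only some replicates passing the limit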;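 further: agonist challenge used bursicon conditioned medium at about half maximal strength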
KKLEB tox – reduces viability of KKLEB cystic fibrosis airway cells; KKLEB CF airway cells viability, ATPlite luminescence, overnight; hits give low values; cells stimulated with P. aeruginosa culture filtrate; actives 0.36% (n = 360,000); AID 602141; activity change (cytotoxicity), % at 5 µM;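 active means corrected activity change at or below -50% at 5 µM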
EWS-Fli inh – blocks EWS/Fli oncoprotein-driven transcription; A673 NR0B1-luciferase reporter, viability-normalised; inhibition, % at 12.6 µM; actives 0.67% (n = 350,000); AID 651661;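 active means mean inhibition of at least 50% after viability correction, with every replicate also passing that limit; inconclusive means mean reaches 50% but only one of two replicates passes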;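 further: firefly luciferase signal divided by Alamar Blue viability fluorescence both relative to DMSO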
TROY signal inh – TROY signaling inhibition | actives 0.98% (n = 360,000) | AID 1347056 | inhibition, % at 10 µM | Q293 LMP1-TROYcd NF-kB luciferase reporter, 4 h;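 active means compounds whose plate-normalised and pattern-corrected inhibition of the luciferase reporter signal at the single screening dose is 50% or more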
CF NFkB block – blocks PAF-induced NF-kB reporter in cystic fibrosis cells | KKLEB NF-kB-GFP reporter, GFP fluorescence overnight | inhibition, % at 5 µM | actives 0.86% (n = 360,000) | AID 588850;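 active means at least 50% inhibition at 5 µM, scaled per plate between neutral and stimulator controls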;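 further: PAF is a Pseudomonas aeruginosa culture filtrate used as stimulus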
TWEAK-Fn14 inh – inhibitors of TWEAK-Fn14 interaction signaling; AID 1159606; actives 2% (n = 360,000); inhibition, % at 10 µM; TWEAK-stimulated Fn14 reporter cells, luciferase luminescence, 8 h; in the data active means inhibition above about 50%
CF NFkB conf – CF NF-kB inhibition confirmation, single concentration | shares compounds with CF NFkB block | KKLEB CF airway cells, PAF-induced NF-kB-GFP fluorescence, overnight | inhibition, % at 5 µM | actives 64% (n = 1,300) | AID 602472; in the data active means inhibition above about 40%;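 further: stimulus PAF is a Pseudomonas aeruginosa filtrate and not platelet activating factor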
Large screens that a line does not name were inactive (follow-up assays come after a bar, where shown); ! = repeats disagree. Sampled rows, rich in hits. Any-hit rate of the full collection: about 2.6%.

CC(C)CCSc1cc(NCCO)c([N+](=O)[O-])c2nonc12	none
COC(=O)c1ccc2c(c1)C(C)(C)C(/C=C/c1ccccc1O)=[N+]2C	LGR2 inh 56, CF NFkB block 64, TWEAK-Fn14 inh 87 (no result: EWS-Fli inh) | CF NFkB conf 97
CCOC(=O)c1ccc(NC(=O)Nc2nncs2)cc1	CF NFkB block 66 | CF NFkB conf 81
Cc1ccc(C(=O)c2cncc(Br)c2)cc1	CF NFkB block 50 (no result: LGR2 inh, EWS-Fli inh) | CF NFkB conf 62
O=[N+]([O-])c1cc(S(=O)(=O)N2CCCC2)ccc1OCCOc1ccccc1	CF NFkB block 50 | CF NFkB conf inactive
CCC1Nc2ncnc(N3CCCCC3)c2N(Cc2ccc(C)cc2)C1=O (stereo unspecified)	CF NFkB block 71! | CF NFkB conf inactive
CCOC(=O)c1c(-c2ccc(C)cc2)csc1NC(=O)c1ccc(N2C(=O)CCC2=O)cc1	CF NFkB block 58 (no result: LGR2 inh) | CF NFkB conf 55
Cc1ccc(C(=O)Nc2cccc(C(F)(F)F)c2)cc1NC(=O)c1c[nH]c2cc(C(F)(F)F)ccc2c1=O	none
C[C@H]1CN([C@@H](C)CO)C(=O)Cc2cc(N(C)C)ccc2O[C@@H]1CN(C)Cc1ccc(C(=O)Nc2ccccc2N)cc1	none (no result: KKLEB tox, TROY signal inh, CF NFkB block, TWEAK-Fn14 inh)
C=C1C(=O)[C@]23C[C@H]1CCC2[C@]1(C)C(=O)CC[C@@](C)(C(=O)O)C1C[C@@H]3O (stereo partly specified)	CF NFkB block 71, TWEAK-Fn14 inh 72 | CF NFkB conf 86
COc1ccc(NC(=O)CSc2nc(C3CC3)nc3ccccc23)cc1	CF NFkB block 53 | CF NFkB conf inactive
C/C=C/c1ccc([C@@H]2[C@@H](CO)N3C(=O)CN(Cc4ccc(F)cc4)C[C@@H]23)cc1	none (no result: KKLEB tox, TROY signal inh, CF NFkB block, TWEAK-Fn14 inh)
C[C@H](CO)N1C[C@H](C)[C@@H](CN(C)Cc2ccccc2)Oc2ncc(-c3ccccc3F)cc2C1=O	none (no result: KKLEB tox, TROY signal inh, CF NFkB block, TWEAK-Fn14 inh)
CO[C@@H]1CN(C)C(=O)c2cc(NC(=O)C3CCOCC3)ccc2OC[C@H](C)NC[C@H]1C	none (no result: KKLEB tox, TROY signal inh, CF NFkB block, TWEAK-Fn14 inh)
O=C1/C(=C/c2cccnc2)CC/C1=C\c1cccnc1	none
COc1ccc(-c2cn[nH]c2-c2ccc(OCc3ccccc3F)cc2O)cc1OC	CF NFkB block 60 | CF NFkB conf 60
COc1ccc(NC(=O)c2cc3c(CO)cnc(C)c3oc2=Nc2cccc(F)c2)c(OC)c1	CF NFkB block 52 | CF NFkB conf inactive
COc1ccc(-c2cn[nH]c2-c2ccc(OCc3ccccc3)cc2O)cc1	CF NFkB block 70, TWEAK-Fn14 inh 63 | CF NFkB conf 89
CC1=C(C(=O)OCc2ccc3c(c2)OCO3)C(c2cccc([N+](=O)[O-])c2)NC(=O)N1 (stereo unspecified)	CF NFkB block 74, TWEAK-Fn14 inh 75 | CF NFkB conf 68
COc1ccccc1-c1cnc2c(c1)C(=O)N([C@@H](C)CO)C[C@H](C)[C@@H](CN(C)C(=O)c1ccncc1)O2	none (no result: KKLEB tox, TROY signal inh, CF NFkB block, TWEAK-Fn14 inh)
CN(C)C(=O)[C@H]1[C@H](CO)[C@H]2Cn3c(ccc(C4=CCCCC4)c3=O)[C@H]2N1C(=O)c1ccccc1F	none (no result: KKLEB tox, TROY signal inh, CF NFkB block, TWEAK-Fn14 inh)
C[C@H]1CCCCO[C@H](CN(C)C(=O)CCCN(C)C)[C@@H](C)CN([C@@H](C)CO)C(=O)c2cc(NC(=O)Nc3ccccc3)ccc2O1	none (no result: KKLEB tox, TROY signal inh, CF NFkB block, TWEAK-Fn14 inh)
O=c1[nH]c2ccc(Cl)cc2c(-c2ccccc2)c1SC(=S)N1CCOCC1	none (no result: LGR2 inh, EWS-Fli inh)
COc1ccc(N=Cc2cc3c(cc2O)OC(N)=C(C#N)C3c2ccccc2)cc1 (stereo unspecified)	CF NFkB block 56 | CF NFkB conf 85
Oc1ccc(C[C@H]2CN([C@@H](Cc3ccccc3)CN3CCCC3CN3C(=S)NC[C@@H]3Cc3ccccc3)C(=S)N2CC2CCCCC2)cc1 (stereo partly specified)	none (no result: KKLEB tox, CF NFkB block)
COc1ccc(C(=O)Nc2cccc(NC(=O)c3ccc(OC)c(OC)c3)n2)cc1OC	CF NFkB block 84 | CF NFkB conf 62
CCCCOc1cc(NCc2ccccc2)c2ncn(C(C)C)c2c1	LGR2 inh 68, CF NFkB block 60 | CF NFkB conf inactive
C=C1C(=O)[C@]23C[C@H]1CC[C@H]2[C@]1(C)[C@@H](OC(C)=O)CC[C@@](C)(C(=O)O)[C@H]1C[C@@H]3OC(C)=O	CF NFkB block 62 | CF NFkB conf inactive
CCSc1ccccc1C(=O)N1CCCC1	none (no result: LGR2 inh, EWS-Fli inh)
CCNC(=O)C[C@H]1CC[C@@H]2[C@H](COC[C@@H](O)CN2Cc2ccncc2)O1	none (no result: KKLEB tox, TROY signal inh, CF NFkB block, TWEAK-Fn14 inh)
COc1cc(C(=O)c2cc3c(cc2C)OCO3)cc(OC)c1OC	EWS-Fli inh 58, CF NFkB block 58 | CF NFkB conf 82
CCOc1ccc(OCC)c(NC(=O)c2nnn(CC(=O)Nc3cc(C)cc(C)c3)c2N)c1	CF NFkB block 50 | CF NFkB conf inactive
Cc1cc(N2C(=O)C(O)=C(C(=O)c3ccc(C)o3)C2c2cccc(Oc3ccccc3)c2)no1 (stereo unspecified)	CF NFkB block 51 (no result: EWS-Fli inh) | CF NFkB conf 64
COc1ccc(COC(=O)C2=C(C)NC(=O)NC2c2ccc(F)cc2)cc1 (stereo unspecified)	CF NFkB block 60, TWEAK-Fn14 inh 53 | CF NFkB conf 59
COc1ccc(Cc2c(-c3ccco3)nc3ccc(Br)cn23)c(C)c1	CF NFkB block 53, TWEAK-Fn14 inh 57 | CF NFkB conf inactive
C[C@H]1CN([C@@H](C)CO)C(=O)c2cc(C#Cc3ccccc3F)cnc2O[C@@H]1CN(C)S(C)(=O)=O	none (no result: KKLEB tox, TROY signal inh, CF NFkB block, TWEAK-Fn14 inh)
N#Cc1c(-c2ccc(Cl)cc2)n(O)c2ccccc12	CF NFkB block 52, TWEAK-Fn14 inh 64 (no result: LGR2 inh, EWS-Fli inh) | CF NFkB conf 76
O=C(Nc1cccc(C(F)(F)F)c1)Nc1nnc([C@H]2C[C@H](O)[C@@H](CO)O2)s1	none
COC(CN(C(=O)CCl)C(C(=O)NC1CCCCC1)c1ccccc1C)OC (stereo unspecified)	CF NFkB block 54 (no result: EWS-Fli inh) | CF NFkB conf inactive
COc1cc(NC(=O)c2cc3ccccc3cc2OC)ccc1NC(=O)c1cccs1	CF NFkB block 59 | CF NFkB conf 102
CC(C)CC#Cc1cnc2c(c1)C(=O)N([C@@H](C)CO)C[C@H](C)[C@@H](CN(C)S(=O)(=O)c1cccs1)O2	none (no result: KKLEB tox, TROY signal inh, CF NFkB block, TWEAK-Fn14 inh)
C/C(=N\Nc1cc(N2CCOCC2)ncn1)c1cccc([N+](=O)[O-])c1	CF NFkB block 56 | CF NFkB conf 64
CC(=O)N(C)C[C@H]1Oc2ncc(-c3ccc(F)cc3)cc2C(=O)N([C@@H](C)CO)C[C@@H]1C	none (no result: KKLEB tox, TROY signal inh, CF NFkB block, TWEAK-Fn14 inh)
CCc1ccc(C(=O)c2cncc(Br)c2)cc1	none (no result: LGR2 inh, EWS-Fli inh)
NC(=O)c1ncn([C@@H]2O[C@H](C(=O)N[C@H](Cc3c[nH]c4ccccc34)C(=O)N3CCN(C(=O)N4CCOCC4)CC3)[C@@H](O)[C@H]2O)n1	none (no result: KKLEB tox, TROY signal inh, CF NFkB block, TWEAK-Fn14 inh)
O=c1[nH]c(=O)n(Cc2ccc(Oc3ccccc3)cc2)cc1Br	none
O=S1(=O)CC=C(CSC(=S)NC2CCS(=O)(=O)C2)C1 (stereo unspecified)	CF NFkB block 51 | CF NFkB conf 96
CC1(Cc2ccc(Cl)cc2)C(=O)Nc2ccc(-c3ccc(F)c(Cl)c3)cc21 (stereo unspecified)	none
O=C(NCc1cccnc1)c1ccc(Cn2c(=S)[nH]c3ccc(Br)cc3c2=O)cc1	CF NFkB block 52 | CF NFkB conf inactive
Cc1cn(-c2cc(C(=O)Nc3ccc(C)c(NC(=O)C(=O)c4c[nH]c5ccccc45)c3)cc(C(F)(F)F)c2)cn1	CF NFkB block 50!, TWEAK-Fn14 inh 52! | CF NFkB conf inactive
COc1ccc2c3c(n(C)c2c1)[C@@H](CO)N(C(=O)NC(C)C)CC31CCN(CC2CCCC2)CC1	none (no result: KKLEB tox, TROY signal inh, CF NFkB block, TWEAK-Fn14 inh)
